Measurements as given in the supplement of paper PMC3484114.
± gives the standard deviation.

These compounds were tested on OVCAR-3-derived ovarian cancer stem-like cells (spheroids) (assay: cell growth relative to untreated control; higher = more growth (less inhibition)). Conditions: 2.29 µM; 96 h.
Method in brief: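 After trypsin dissociation, OVCAR-3 spheroid-derived stem-like cells were placed in ultra-low attachment 96-well plates at 50,000 cells/mL in stem cell medium and preincubated for 24 h. Treatment at 2.29 uM followed for 96 h at 37°C, 5% CO2, with 4 replicate wells per compound. A 4 h TOX8 resazurin fluorescence read (ex 560/em 590 nm) gave viability, from which percent growth relative to untreated wells was derived after blank subtraction and Grubbs outlier removal.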

Row | SMILES | cell growth
1 | COc1cc(NS(C)(=O)=O)ccc1Nc1c2ccccc2nc2ccccc12 | 41.4 ± 12%
2 | CC(C)c1ccc2nc3ccc(C(=O)NCCN(C)C)cn3c(=O)c2c1 | 79.4 ± 21%
3 | CC[C@@]1(O)C(=O)OCc2c1cc1n(c2=O)Cc2cc3c(N)cccc3nc2-1 | 46.5 ± 11%
4 | CCN(CC)CCCNc1ncc(C)c2[nH]c3ccncc3c12 | 82.7 ± 8.6%
5 | COc1ccccc1[S+]([O-])Nc1ccccc1 (centres undefined) | 117 ± 25%
6 | O=S(=O)(O)c1cc(N=Nc2cc(S(=O)(=O)O)c3cccnc3c2O)ccc1/C=C/c1ccc(N=Nc2cc(S(=O)(=O)O)c3cccnc3c2O)cc1S(=O)(=O)O | 93.7 ± 14%
7 | Cc1ccc(NC(=S)C#N)c(C)c1 | 89.9 ± 27%
8 | O=C1C(=O)c2ccccc2C(O)=C1CCCc1ccc(Oc2ccccc2)cc1 | 87.1 ± 37%
9 | Cc1ccc2c(ccc(C=Cc3ccc(O)c4ncccc34)[n+]2C)c1 | 23.7 ± 4.7%
10 | CC(C)(C)[Si](C)(C)OCC1CCC(n2cnc3c(N)ncnc32)O1 (centres undefined) | 111 ± 23%
11 | N[C@H](C(=O)O)[C@@H]1CC(Cl)=NO1 | 85.3 ± 21%
12 | CN(N=O)C(=O)N[C@@H]1[C@@H](O)[C@H](O)[C@@H](CO)O[C@@H]1O | 104 ± 29%
13 | Nc1ccn([C@@H]2C=C(CO)[C@@H](O)[C@H]2O)c(=O)n1 | 44.8 ± 5.1%
14 | COC1=C(N)C(=O)c2nc(C)ccc2C1=O | 125 ± 79%
15 | Nc1ncnc2c([C@@H]3O[C@H](CO)[C@@H](O)[C@H]3O)c[nH]c12 | 127 ± 35%
16 | COc1ccc(OC)c(-c2cc(=O)c3c(OC)c(OC)c(OC)c(OC)c3o2)c1 | 128 ± 50%
17 | O=C(CCCN1CCC(C(O)c2ccc(F)cc2)CC1)c1ccc(F)cc1 (centres undefined) | 99.7 ± 22%
18 | CCN(CC)CCCC(C)Nc1ccnc(/C=C/c2ccc(Cl)cc2)c1 (centres undefined) | 84.6 ± 25%
19 | COc1ccc(OC)c2nc3c(C(=O)NCCN(C)C)cccc3nc12 | 119 ± 27%
20 | CC(=O)[O][Hg].c1ccc2c(c1)ccc1ccccc12 | 132 ± 32%

Row | SMILES | cell growth
21 | CCc1cccc(CC)c1NC(=O)C(C#N)C1=C(Cl)C(=O)c2ccccc2C1=O (centres undefined) | 70.3 ± 31%
22 | C=CC(=O)N1C/C(=C\c2ccccc2)C(=O)/C(=C/c2ccccc2)C1 | 43.2 ± 6.1%
23 | Cc1cc(NCCCCCCCNc2cc(C)nc3cc(N)ccc23)c2ccc(N)cc2n1 | 96.4 ± 25%
24 | CC(C)(C)NCCC(O)c1cc(C(F)(F)F)nc2c(C(F)(F)F)cccc12 (centres undefined) | 108 ± 23%
25 | Cc1cc2nc(C=C(C(F)(F)F)C(F)(F)F)oc2cc1C | 130 ± 36%
26 | Oc1ccc(/C=N/NC(=S)Nc2cccnc2)nc1 | 145 ± 23%
27 | CCCC(=O)[O-].[Na+] | 88.2 ± 19%
28 | N#CCCN(CCC#N)c1ccc(C=Nc2ccc(F)cc2)cc1 | 101 ± 28%
29 | Cc1ccccc1NC(=O)/C=N/O | 81 ± 7.2%
30 | N#CC1CC(c2ccccc2)Nc2cc(Cl)ccc2N1 (centres undefined) | 80.4 ± 20%
31 | c1coc(CNc2ncnc3[nH]ncc23)c1 | 37.7 ± 8.4%
32 | Cc1ccc(S(=O)(=O)c2ccc([N+](=O)[O-])o2)cc1 | 47.4 ± 31%
33 | O=C(CC(O)(C(F)(F)F)C(F)(F)Cl)CC(O)(C(F)(F)F)C(F)(F)Cl (centres undefined) | 66.8 ± 21%
34 | CNC(=S)N/N=C/c1ccc([N+](=O)[O-])s1 | 87.9 ± 21%
35 | O=C1NC(=O)[C@H]2[C@H]3C=C[C@@H]([C@@H]12)[C@@H]1[C@H]2C(=O)NC(=O)[C@H]2[C@H]31 | 121 ± 29%
36 | NC(=O)N/N=C1\CC2C3CC4C2C4C13 (centres undefined) | 106 ± 20%
37 | CCOC(=O)c1ccc(-c2cc(C)no2)[nH]1 | 54.8 ± 10%
38 | CC(C)c1cccc(O)c(=O)c1 | 91.8 ± 19%
39 | O=C(NCCCCCCCCNC(=O)c1cccc2ccccc12)c1cccc2ccccc12 | 80.8 ± 18%
